Test results: PubChem BioAssay (Tox21)
Inconclusive results are not listed. Where a structure was tested more than once in an assay, its records may differ in their call. The source made the active and inactive calls. Unless noted, calls come from the whole dose curve; as a rule, active = well fitted curve in the direction sought with a large enough effect in the repeat runs; inconclusive = weak or mixed curves; inactive = no such curve, though single readings can be large; an effect the other way counts as inactive or inconclusive.

Key:
[1] = A CellTox Green Cytotoxicity Assay to monitor cytotoxicity in HepG2 cells - 0 hour (AID 1224882); note: nearly all actives have a fitted effect of over 35% in size
How it was run: (§1)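 Measurements at 0, 8, 16, 24, 32 and 40 h of treatment captured CellTox Green fluorescence in HepG2 cells that had been co-plated with reagent and preincubated 5 h at 37 C/5% CO2.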

[2] = A CellTox Green Cytotoxicity Assay to monitor cytotoxicity in HepG2 cells - 32 hour (AID 1224883); note: nearly all actives have a fitted effect of over 50% in size
How it was run: as §1

[3] = A CellTox Green Cytotoxicity Assay to monitor cytotoxicity in HEK293 cells - 8 hour (AID 1224884); note: nearly all actives have a fitted effect of over 35% in size
How it was run: (§2)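 Tox21 screen in HEK293: membrane-impermeant cyanine dye fluoresces on binding dead-cell DNA; compound pinned 5 h post-seeding, plates held at 37 C, signal read repeatedly through 40 h.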

[4] = qHTS RealTime-Glo MT Cell Viability Assay in HepG2 cells - 16 hour (AID 1224885); note: nearly all actives have a fitted effect of over 50% in size; note: potency is the fitted concentration of half-maximal effect
How it was run: (§3)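 HepG2 suspension premixed with RealTime-Glo reagents is plated at 600 cells per well and left 5 h at 37 C/5% CO2. Compounds in DMSO then go in, and bioluminescence reflecting viable cell number is recorded over 40 h.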

[5] = qHTS RealTime-Glo MT Cell Viability Assay in HEK293 cells - 8 hour (AID 1224887); note: top concentration of the series differs between compounds; nearly all actives have a fitted effect of over 50% in size
How it was run: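 HEK293 + NanoLuc + prosubstrate, 600 cells/well; 5 h, 37 C/5% CO2; compound 23 nL in DMSO by pintool; 37 C; luminescence read at 0, 8, 16, 24, 32 and 40 h time points.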

[6] = qHTS RealTime-Glo MT Cell Viability Assay in HepG2 cells - 0 hour (AID 1224889); note: nearly all actives have a fitted effect of over 50% in size
How it was run: as §3

[7] = A CellTox Green Cytotoxicity Assay to monitor cytotoxicity in HepG2 cells - 8 hour (AID 1224890); note: nearly all actives have a fitted effect of over 45% in size
How it was run: as §1

[8] = qHTS assay to identify small molecule antagonists of the estrogen receptor alpha (ER-alpha) signaling pathway using the BG1 cell line in the presence of 0.1 nM 17-beta-estradiol - cell viability counter screen (AID 1259241); note: nearly all actives have a fitted effect of over 40% in size
How it was run: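 Live-cell protease activity (CellTiter-Fluor fluorescence, 30 min) was read in the same wells after VM7Luc4E2 cells had been exposed to compounds with 0.1 nM 17beta-estradiol for 22 hr at 37C.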

[9] = qHTS assay to identify small molecule antagonists of the androgen receptor (AR) signaling pathway using the MDA cell line in the presence of 0.5 nM R1881 - cell viability counter screen (AID 1259242); note: nearly all actives have a fitted effect of over 45% in size
How it was run: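 Concentration-response screen of compounds for toxicity in MDA-kb2 reporter cells: 16 hr at 37C with 0.5 nM R1881, endpoint live-cell protease fluorescence measured in the reporter wells.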

[10] = qHTS assay to identify small molecule phospholipidosis (PLD) inducers (AID 1259344; active = well fitted curve in the direction sought with a large enough effect; an effect the other way counts as inactive or inconclusive)
How it was run: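 After 4 h attachment on collagen I, HepG2 cells were dosed with compound alongside LipidTOX Red, kept 24 h at 37 C, fixed, and imaged for lamellar phospholipid pits.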

[11] = qHTS assay to identify small molecule HDAC inhibitors (AID 1259364);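 note: wild-type HCT-116 cells with endogenous class I/II HDAC activity; top concentration of the series differs between compounds; nearly all actives have a fitted effect of over 45% in size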
How it was run: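 Screening used wild-type human colon HCT-116 cells incubated overnight, dosed with compounds for 2 hours, and assayed with a homogeneous luminogenic HDAC I/II reagent for 30 minutes at room temperature.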

[12] = qHTS assay to identify small molecule HDAC inhibitors - cell viability counter screen (AID 1259365)
How it was run: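 HCT-116 (wild type), 1,500 cells/well, overnight 37C/5% CO2; compound in DMSO 2hr; CellTiter-Glo 30min RT; luminescence read.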

[13] = qHTS assay to identify small molecule agonists of the sonic hedgehog signaling (Shh) pathway - cell viability counter screen (AID 1259366); note: nearly all actives have a fitted effect of over 50% in size; note: potency is the fitted concentration of half-maximal effect
How it was run: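 CellTiter-Fluor fluorescence read-out, 1 hr at 37C, added after 23hr compound exposure. Cells: 3T3 Gli1-Luc, an NIH/3T3 clone with stably integrated Gli1-Luc reporter, plated 4hr before compound.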

[14] = qHTS assay to identify small molecule antagonists of the sonic hedgehog signaling (Shh) pathway - cell viability counter screen (AID 1259367); note: nearly all actives have a fitted effect of over 55% in size; note: potency is the fitted concentration of half-maximal effect
How it was run: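 Conditioned medium drove Shh signaling in 3T3 Gli1-Luc cells exposed to compounds at 37C and 5% CO2. Viability was determined from CellTiter-Fluor fluorescence, with reagent incubated 1 hr after 23 hr of treatment.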

[15] = qHTS assay to identify small molecule agonists of the sonic hedgehog signaling (Shh) pathway (AID 1259368; calls by dose curve;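 note: NIH/3T3-derived 3T3Gli1-Luc cells carrying a stable Gli1-driven firefly luciferase reporter; series mostly up to about 92 µM; nearly all actives have a fitted effect of over 15% in size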)
How it was run: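 Hedgehog pathway agonism scored by increased firefly luciferase luminescence in 3T3Gli1-Luc cells treated 24 hr at 37 C; detection used a 30 min room-temperature reagent incubation.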

[16] = qHTS assay to identify small molecule antagonists of the sonic hedgehog signaling (Shh) pathway (AID 1259369; calls by dose curve; note: nearly all actives have a fitted effect of over 45% in size; note: potency is the fitted concentration of half-maximal effect)
How it was run: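 NIH/3T3 stable Gli1-Luc clone, 2,000 cells/well, 4hr settle; cpd + conditioned medium 24hr; Luc reagent 30min RT; luminescence.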

[17] = A CellTox Green Cytotoxicity Assay to monitor cytotoxicity in HEK293 cells - 16 hour (AID 1224888); note: nearly all actives have a fitted effect of over 35% in size
How it was run: as §2

[18] = molecular target: Estrogen receptor (Homo sapiens) (UniProt P03372); assay: qHTS assay to identify small molecule antagonists of the estrogen receptor alpha (ER-alpha) signaling pathway using the BG1 cell line in the presence of 0.1 nM 17-beta-estradiol (AID 1259244); note: nearly all actives have a fitted effect of over 50% in size
How it was run: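 Compounds were tested against 0.1 nM (final) 17beta-estradiol in VM7Luc4E2 cells, which express full-length ER-alpha and an ERE-luciferase reporter; luminescence was recorded following 22 h exposure.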

[19] = molecular target: Androgen receptor (Homo sapiens) (UniProt P10275); assay: qHTS assay to identify small molecule antagonists of the androgen receptor (AR) signaling pathway using the MDA cell line in the presence of 0.5 nM R1881 (AID 1259243); note: nearly all actives have a fitted effect of over 50% in size; note: potency is the fitted concentration of half-maximal effect
How it was run: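 With R1881 held at 0.5 nM (final), compound effects on MMTV-luciferase expression in MDA-kb2 cells were scored by luminescence after a 16 hr, 37C incubation.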

Measured: Potency

Chain of Estrogen receptor (Homo sapiens) (P03372 whole entry, looked up): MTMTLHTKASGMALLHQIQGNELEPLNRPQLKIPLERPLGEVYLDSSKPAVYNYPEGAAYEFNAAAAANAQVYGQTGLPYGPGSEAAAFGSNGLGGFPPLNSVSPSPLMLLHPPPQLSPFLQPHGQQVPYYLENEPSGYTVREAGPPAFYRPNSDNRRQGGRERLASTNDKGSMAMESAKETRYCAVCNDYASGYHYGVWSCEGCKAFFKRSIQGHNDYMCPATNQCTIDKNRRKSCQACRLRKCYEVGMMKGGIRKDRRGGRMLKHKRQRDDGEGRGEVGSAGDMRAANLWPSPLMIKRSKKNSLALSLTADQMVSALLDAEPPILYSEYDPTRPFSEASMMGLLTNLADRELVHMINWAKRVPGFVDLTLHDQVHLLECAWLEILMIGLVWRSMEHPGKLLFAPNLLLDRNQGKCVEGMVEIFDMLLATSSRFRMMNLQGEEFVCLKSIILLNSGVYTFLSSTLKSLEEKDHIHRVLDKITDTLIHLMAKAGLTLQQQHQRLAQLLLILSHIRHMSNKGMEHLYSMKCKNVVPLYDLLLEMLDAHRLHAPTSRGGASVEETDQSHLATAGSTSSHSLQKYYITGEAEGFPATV
Chain of Androgen receptor (Homo sapiens) (P10275 whole entry, looked up): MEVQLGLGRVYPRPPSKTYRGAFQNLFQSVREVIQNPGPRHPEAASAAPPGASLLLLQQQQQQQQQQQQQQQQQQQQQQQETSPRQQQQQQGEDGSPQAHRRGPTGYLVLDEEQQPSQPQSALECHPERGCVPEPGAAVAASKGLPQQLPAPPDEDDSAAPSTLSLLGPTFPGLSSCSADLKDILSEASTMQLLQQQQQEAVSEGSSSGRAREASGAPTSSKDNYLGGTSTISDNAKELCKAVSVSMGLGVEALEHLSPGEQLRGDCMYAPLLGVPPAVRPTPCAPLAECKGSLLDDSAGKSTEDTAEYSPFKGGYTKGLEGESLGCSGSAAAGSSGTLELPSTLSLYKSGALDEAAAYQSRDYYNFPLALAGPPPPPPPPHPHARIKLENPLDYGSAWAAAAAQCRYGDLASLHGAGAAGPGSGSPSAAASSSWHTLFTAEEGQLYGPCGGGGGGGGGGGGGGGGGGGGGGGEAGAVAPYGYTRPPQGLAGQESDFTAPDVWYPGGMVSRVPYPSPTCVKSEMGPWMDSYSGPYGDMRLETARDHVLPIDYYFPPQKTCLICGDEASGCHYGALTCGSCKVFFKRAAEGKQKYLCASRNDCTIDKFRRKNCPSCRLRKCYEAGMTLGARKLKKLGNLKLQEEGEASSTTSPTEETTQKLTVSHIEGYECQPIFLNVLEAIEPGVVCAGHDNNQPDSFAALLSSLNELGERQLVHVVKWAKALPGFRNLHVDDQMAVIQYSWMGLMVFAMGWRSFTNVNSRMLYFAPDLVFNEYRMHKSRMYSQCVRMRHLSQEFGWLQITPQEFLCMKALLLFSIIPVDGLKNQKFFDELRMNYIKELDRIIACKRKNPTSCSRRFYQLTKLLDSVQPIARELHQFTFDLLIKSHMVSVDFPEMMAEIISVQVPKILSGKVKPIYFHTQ

CC1(C)OC[C@@H]2O[C@@]3(C(=O)O)OC(C)(C)O[C@H]3[C@@H]2O1
inactive: [1] | [2] | [3] | [4] | [5] | [6] | [7] | [8] | [9] | [10] | [11] | [12] | [13] | [14] | [15] | [16]

CCCCCCCO
inactive: [1] | [2] | [3] | [4] | [5] | [17] | [6] | [7] | [8] | [9] | [18] | [11] | [12] | [13] | [14] | [15] | [16]

OCc1cccc(Oc2ccccc2)c1
active: [19] 31.1 µM
inactive: [1] | [2] | [3] | [4] | [5] | [17] | [6] | [7] | [8] | [9] | [11] | [12] | [13] | [14] | [15] | [16]

COc1ccc(OC)cc1
inactive: [1] | [2] | [3] | [4] | [5] | [6] | [7] | [8] | [9] | [18] | [11] | [12] | [13] | [14] | [15] | [16]

CC(=O)CC(C)(C)O
inactive: [1] | [2] | [3] | [4] | [5] | [6] | [7] | [8] | [9] | [19] | [18] | [11] | [12] | [13] | [14] | [15] | [16]

Cc1ccc(C(C)C)c(O)c1
inactive: [1] | [2] | [3] | [4] | [5] | [17] | [6] | [7] | [8] | [9] | [18] | [10] | [11] | [12] | [13] | [14] | [15] | [16]

C=C(C)C(=O)OCC(C)C
619 nM (active) and inactive: [16]
27.7 µM (active) and inactive: [13]
7.8 µM (active) and inactive: [14]
inactive: [1] | [2] | [3] | [4] | [5] | [6] | [7] | [8] | [9] | [18] | [11] | [12] | [15]

CNC(=O)Oc1ccc2c(c1)[C@]1(C)CCN(C)[C@@H]1N2C
inactive: [1] | [2] | [3] | [4] | [5] | [6] | [7] | [8] | [9] | [18] | [10] | [11] | [12] | [13] | [14] | [15] | [16]

O=c1[nH]cnc2[nH]ncc12
inactive: [1] | [2] | [3] | [4] | [5] | [6] | [7] | [8] | [9] | [18] | [10] | [11] | [12] | [13] | [14] | [15] | [16]

COc1ccccc1OCC(O)CO (centres undefined)
inactive: [1] | [2] | [3] | [4] | [5] | [6] | [7] | [8] | [9] | [19] | [10] | [11] | [12] | [13] | [14] | [15] | [16]

OC1C(O)C(O)C(O)C(O)C1O (centres undefined)
inactive: [1] | [2] | [3] | [4] | [5] | [17] | [6] | [7] | [8] | [9] | [18] | [10] | [11] | [12] | [13] | [14] | [15] | [16]

C=CCCCCCCCCC(=O)O
inactive: [1] | [2] | [3] | [4] | [5] | [6] | [7] | [8] | [9] | [10] | [11] | [12] | [13] | [14] | [15] | [16]

CCc1ccccc1CC
inactive: [1] | [2] | [3] | [4] | [5] | [17] | [6] | [7] | [8] | [9] | [18] | [11] | [12] | [13] | [14] | [15] | [16]

O=C(O)Cn1c(=O)n(Cc2ccc(Br)cc2F)c(=O)c2ccc(Cl)cc21
active: [4] 24.5 µM | [13] 27.3 µM | [14] 21.7 µM
inactive: [1] | [2] | [3] | [6] | [7] | [8] | [9] | [19] | [18] | [11] | [12] | [15] | [16]

Nc1ccc(Cl)c(N)c1
inactive: [1] | [2] | [3] | [4] | [5] | [17] | [6] | [7] | [8] | [9] | [18] | [11] | [12] | [13] | [14] | [15] | [16]

CCCOC(=O)c1ccccc1
inactive: [1] | [2] | [3] | [4] | [5] | [17] | [6] | [7] | [8] | [9] | [10] | [11] | [12] | [13] | [14] | [15] | [16]
